From PubChem BioAssay AID1159580 (chemical genetic matrix, 2015)
The whole screen tested about 5,500 compounds, of which about 2,000 (36%) were called active. About 18% were inconclusive and are not listed. Rule as the data show it: active = normalized growth mostly below about 0.91 (no sharp cut-off); inconclusive = no clear call, values can overlap the other calls; inactive = mostly above about 0.92. This is one part of the list.

Assay: chemical genetic growth profiling, strain panel (AID 1159580);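 also: tested at 20 µM; growth read once vehicle control cultures reached saturation at 30 °C; 1 = growth at the plate median or of vehicle wells; lower values mean less growth of the strain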
Details: growth OD

Measured: normalized growth

Cc1cc(NC(=O)C2=C(O)c3ccccc3S(=O)(=O)N2C)no1
active: S. cerevisiae deletion strains, locus YKL068W, active compounds read low 0.924 | S. cerevisiae deletion strains, locus YKL085W, strain MDH1 (second series), active compounds read low 0.906 | S. cerevisiae deletion strains, locus YKL085W, strain MDH1, active compounds read low 0.906
inactive: S. cerevisiae deletion strains, locus YJR066W, strain TOR1, active compounds read low 0.893 | S. cerevisiae deletion strains, locus YKL009W, strain mrt4, active compounds read low 0.928 | S. cerevisiae deletion strains, locus YKL160W, strain elf1, active compounds read low 0.996 | S. cerevisiae deletion strains, locus YKL190W, strain CNB1, active compounds read low 0.976 | S. cerevisiae deletion strains, locus YKR001C, strain vps1, active compounds read low 0.973 | S. cerevisiae deletion strains, locus YKR026C, strain gcn3, active compounds read low 0.956 | S. cerevisiae deletion strains, locus YKR091W, strain srl3, active compounds read low 0.95 | S. cerevisiae deletion strains, locus YLL001W, strain dnm1, active compounds read low 0.992 | S. cerevisiae deletion strains, locus YLL026W, active compounds read low 0.968 | S. cerevisiae deletion strains, locus YLL041C, strain sdh2, active compounds read low 0.96 | S. cerevisiae deletion strains, locus YLR027C, strain aat2, active compounds read low 0.975 | S. cerevisiae deletion strains, locus YLR039C, strain RIC1, active compounds read low 0.96 | S. cerevisiae deletion strains, locus YLR058C, strain SHM2, active compounds read low 0.984 | S. cerevisiae deletion strains, locus YLR102C, strain apc9, active compounds read low 0.95 | S. cerevisiae deletion strains, locus YLR113W, strain HOG1, active compounds read low 0.929 | S. cerevisiae deletion strains, locus YLR221C, strain rsa3, active compounds read low 0.968 | S. cerevisiae deletion strains, locus YLR258W, strain gsy2, active compounds read low 0.971 | S. cerevisiae deletion strains, locus YLR262C, strain YPT6 (second series), active compounds read low 0.999 | S. cerevisiae deletion strains, locus YLR262C, strain YPT6, active compounds read low 0.977 | S. cerevisiae deletion strains, locus YLR268W, strain sec22, active compounds read low 0.969 | S. cerevisiae deletion strains, locus YLR320W, strain mms22, active compounds read low 0.955 | S. cerevisiae deletion strains, locus YLR330W, strain CHS5, active compounds read low 0.962 | S. cerevisiae deletion strains, locus YLR342W, strain FKS1 (second series), active compounds read low 1.01 | S. cerevisiae deletion strains, locus YLR342W, strain FKS1, active compounds read low 0.975 | S. cerevisiae deletion strains, locus YLR357W, strain rsc2, active compounds read low 0.994 | S. cerevisiae deletion strains, locus YLR370C, strain arc18, active compounds read low 0.98 | S. cerevisiae deletion strains, locus YLR371W, strain rom2, active compounds read low 0.967 | S. cerevisiae deletion strains, locus YLR384C, strain iki3, active compounds read low 0.954 | S. cerevisiae deletion strains, locus YLR418C, strain cdc73, active compounds read low 0.951 | S. cerevisiae deletion strains, locus YML016C, strain PPZ1, active compounds read low 0.987 | S. cerevisiae deletion strains, locus YML032C, strain rad52, active compounds read low 0.985 | S. cerevisiae deletion strains, locus YML120C, strain ndi1, active compounds read low 0.947 | S. cerevisiae deletion strains, locus YML124C, strain tub3, active compounds read low 0.954 | S. cerevisiae deletion strains, locus YMR058W, strain fet3, active compounds read low 0.976 | S. cerevisiae deletion strains, locus YMR078C, strain ctf18, active compounds read low 0.924 | S. cerevisiae deletion strains, locus YMR125W, strain sto1, active compounds read low 0.955 | S. cerevisiae deletion strains, locus YMR129W, active compounds read low 0.956 | S. cerevisiae deletion strains, locus YMR205C, strain PFK2, active compounds read low 0.989 | S. cerevisiae deletion strains, locus YMR223W, strain ubp8, active compounds read low 0.944 | S. cerevisiae deletion strains, locus YMR231W, strain pep5, active compounds read low 0.967 | S. cerevisiae deletion strains, locus YMR307W, strain GAS1, active compounds read low 0.961 | S. cerevisiae deletion strains, locus YNL067W, strain RPL9B, active compounds read low 1.01 | S. cerevisiae deletion strains, locus YNL071W, strain lat1, active compounds read low 0.976 | S. cerevisiae deletion strains, locus YNL183C, strain NPR1, active compounds read low 0.879 | S. cerevisiae deletion strains, locus YNL209W, strain ssb2, active compounds read low 0.96 | S. cerevisiae deletion strains, locus YNL233W, strain BNI4, active compounds read low 1.04 | S. cerevisiae deletion strains, locus YNL248C, strain rpa49, active compounds read low 0.973 | S. cerevisiae deletion strains, locus YNL250W, strain rad50, active compounds read low 0.908 | S. cerevisiae deletion strains, locus YNL271C, strain bni1, active compounds read low 0.923 | S. cerevisiae deletion strains, locus YNL298W, strain CLA4, active compounds read low 0.923 | S. cerevisiae deletion strains, locus YNL307C, strain MCK1, active compounds read low 0.947 | S. cerevisiae deletion strains, locus YNL322C, strain KRE1 (second series), active compounds read low 0.953 | S. cerevisiae deletion strains, locus YNL322C, strain KRE1, active compounds read low 0.978 | S. cerevisiae deletion strains, locus YNR049C, strain mso1, active compounds read low 0.967 | S. cerevisiae deletion strains, locus YNR052C, strain pop2, active compounds read low 0.955 | S. cerevisiae deletion strains, locus YOL006C, strain TOP1, active compounds read low 1.03 | S. cerevisiae deletion strains, locus YOL012C, strain htz1 1.14 | S. cerevisiae deletion strains, locus YOL147C, strain pex11, active compounds read low 0.942 | S. cerevisiae deletion strains, locus YOR001W, strain rrp6, active compounds read low 0.997 | S. cerevisiae deletion strains, locus YOR061W, strain CKA2, active compounds read low 0.992 | S. cerevisiae deletion strains, locus YOR069W, strain VPS5, active compounds read low 0.972 | S. cerevisiae deletion strains, locus YOR070C, strain gyp1, active compounds read low 0.971 | S. cerevisiae deletion strains, locus YOR080W, strain dia2, active compounds read low 0.974 | S. cerevisiae deletion strains, locus YOR083W, strain WHI5, active compounds read low 0.964 | S. cerevisiae deletion strains, locus YOR106W, strain vam3, active compounds read low 0.996 | S. cerevisiae deletion strains, locus YOR136W, strain idh2, active compounds read low 0.978 | S. cerevisiae deletion strains, locus YOR144C, strain elg1, active compounds read low 0.956 | S. cerevisiae deletion strains, locus YOR184W, strain ser1, active compounds read low 0.945 | S. cerevisiae deletion strains, locus YOR231W, strain MKK1, active compounds read low 0.993 | S. cerevisiae deletion strains, locus YOR265W, strain rbl2, active compounds read low 0.966 | S. cerevisiae deletion strains, locus YOR270C, strain vph1, active compounds read low 0.969 | S. cerevisiae deletion strains, locus YOR290C, strain snf2, active compounds read low 0.977 | S. cerevisiae deletion strains, locus YOR316C, strain cot1, active compounds read low 0.94 | S. cerevisiae deletion strains, locus YPL051W, strain arl3, active compounds read low 0.989 | S. cerevisiae deletion strains, locus YPL078C, strain atp4, active compounds read low 0.981 | S. cerevisiae deletion strains, locus YPL106C, strain sse1, active compounds read low 0.954 | S. cerevisiae deletion strains, locus YPL240C, strain hsp82, active compounds read low 0.973 | S. cerevisiae deletion strains, locus YPL256C, strain CLN2, active compounds read low 0.905 | S. cerevisiae deletion strains, locus YPR119W, strain clb2, active compounds read low 0.945 | S. cerevisiae deletion strains, locus YPR141C, strain kar3, active compounds read low 0.919 | S. cerevisiae deletion strains, locus YPR163C, strain tif3, active compounds read low 0.931 | S. cerevisiae deletion strains, locus YPR167C, strain met16, active compounds read low 0.943 | S. cerevisiae deletion strains, strain wtn01, active compounds read low 0.961 | S. cerevisiae strains, strain wild type, active compounds read low 0.983
